Drawing on PubChem BioAssay (EPA / NIEHS), this text covers AC50 and outcome for seven molecules.

Where “and” joins values, the source holds several entries; their conditions need not be identical. Equal values may be shown once. Results filed as inconclusive are left out. Some structures have more than one record in an assay (separate samples or runs), and their calls can disagree. Calls of active or inactive are those of the source. How the source made its calls: active means hit-call score of the fitted dose curve at least 0.9, where 1 is the maximum; inconclusive means response in the unintended direction; inactive means score below 0.9.

Assay [1] is described as follows: TOX21_p53_BLA_p2_viability: Viability Assessment in the Tox21 HCT-116 p53 Agonism Beta-lactamase Assay, Phase 2 (AID 2283591).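 Further: compound exposure lasted 16 h at 37 °C; actives lower the ATP signal meaning cytotoxicity.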 In short, it runs like this:
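Cytotoxicity readout: CellTiter-Glo ATP luminescence, 30 min at room temperature, after the beta-lactamase read. Cells were HCT116 exposed 16 h at 37C to compounds pin-transferred at 217-fold dilution from DMSO stocks.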

Assay [2] is described as follows: TOX21_p53_BLA_p3_viability: Viability Assessment in the Tox21 HCT-116 p53 Agonism Beta-lactamase Assay, Phase 3 (AID 2283593).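 Further: cells exposed to compound for 16 h before reading.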 In short, it runs like this: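 Cellular ATP was quantified by CellTiter-Glo luminescence, read after 30 min at room temperature. Beforehand, HCT116 cells (4000/well) received compound 5 h post-seeding, 217-fold diluted from DMSO, then incubated 16 h at 37C.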

The target in assay [3] is Cellular tumor antigen p53 (Homo sapiens) (UniProt P04637). The assay can be described thus: TOX21_p53_BLA_p3_ratio: Tox21 HCT-116 p53 Agonism Beta-lactamase Assay, Ratio, Phase 3 (AID 2283596). Summed up:
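Cells were seeded at 4000/well, rested 5 h at 37C, then dosed with DMSO compound solutions (217-fold dilution) for 16 h. CCF4-AM substrate was loaded for 2 h at room temperature, and the 460/530 nm emission ratio was fitted for gain of signal versus DMSO.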

Assay [4] can be described thus: TOX21_p53_BLA_p4_viability: Viability Assessment in the Tox21 HCT-116 p53 Agonism Beta-lactamase Assay, Phase 4 (AID 2283597).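 Further: hits lower the luminescence signal meaning cytotoxicity.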 Summed up: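 Cytotoxicity as reduced cellular ATP (CellTiter-Glo luminescence, 30 min room temperature), measured in the same wells following the CCF4 FRET p53 reading. Human HCT-116 cells received compounds in DMSO (217-fold dilution) for 16 h.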

For assay [5], the target named is Cellular tumor antigen p53 (Homo sapiens) (UniProt P04637). Put plainly: TOX21_p53_BLA_p5_ratio: Tox21 HCT-116 p53 Agonism Beta-lactamase Assay, Ratio, Phase 5 (AID 2283599). Summed up: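 Beta-lactamase reporter ratio (blue 460 nm over green 530 nm, 405 nm excitation) after 2 h CCF4-AM loading, in HCT-116 cells exposed 16 h at 37 C to compounds pinned at 217-fold dilution. Increases relative to DMSO baseline scored.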

Assay [6] in a line: TOX21_p53_BLA_p5_viability: Viability Assessment in the Tox21 HCT-116 p53 Agonism Beta-lactamase Assay, Phase 5 (AID 2283600). In short, it runs like this:
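Viability came from CellTiter-Glo ATP luminescence, read after 30 min at room temperature. Before this, HCT-116 p53-bla cells (4000/well) had 16 hours of compound exposure at 37C, with DMSO stocks diluted 217-fold on transfer.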

The target in assay [7] is Cellular tumor antigen p53 (Homo sapiens) (UniProt P04637). The assay can be described thus: TOX21_p53_BLA_p4_ratio: Tox21 HCT-116 p53 Agonism Beta-lactamase Assay, Ratio, Phase 4 (AID 2283601). Summed up: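 Signal is the blue/green (460nm/530nm) ratio of cleaved versus uncleaved CCF4-AM substrate, read after 2 h substrate loading. Cells were HCT116 carrying the p53-responsive beta-lactamase reporter, dosed 16 h at 37C, 5% CO2; CellTiter-Glo measured in parallel.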

Assay [8] in a line: Tanguay_ZF_120hpf_YSE_legacy: (Legacy) Oregon State University Tanguay Lab 120 Hour Post-fertilization zebrafish Assay for Yolk Sac Edema (AID 2283634). In short, it runs like this:
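Presence or absence of yolk sac edema was recorded at 120 hpf in surviving larvae. These were wild-type Tropical 5D embryos, chorion removed at 4 hpf, held in static exposure at 28C from 6 hpf with 0.64% DMSO vehicle.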

The nature of assay [9]: Tanguay_ZF_120hpf_AXIS_legacy: (Legacy) Oregon State University Tanguay Lab 120 Hour Post-fertilization zebrafish Assay for Body Axis Malformation (AID 2283635). In short, it runs like this:
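Binary scoring of axis defects at 120 hpf under brightfield, fitted positive versus DMSO. Tropical 5D embryos, chorion removed by pronase at 4 hpf, were singly exposed in sealed, dark plates at 28C from 6 hpf; DMSO 0.64% final.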

A short description of assay [10]: Tanguay_ZF_120hpf_EYE_legacy: (Legacy) Oregon State University Tanguay Lab 120 Hour Post-fertilization zebrafish Assay for Eye Malformation (AID 2283636).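 Further: binary presence or absence of eye malformation scored by brightfield in 120 hpf larvae.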 In short, it runs like this: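 Binary brightfield scoring of eye defects at 120 hpf after static exposure from 6 hpf of single pronase-dechorionated wild-type embryos (28C, 0.64% DMSO). Non-mortality endpoints omitted where embryos died; fit vs DMSO.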

Assay [11] in a line: Tanguay_ZF_120hpf_SNOU_legacy: (Legacy) Oregon State University Tanguay Lab 120 Hour Post-fertilization zebrafish Assay for Snout Malformation (AID 2283637). In short, it runs like this: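 Binary snout-malformation call at 120 hpf in wild-type 5D embryos, chorion removed by pronase, under static exposure from 6 hpf at 28C (0.64% DMSO). Embryos dying by 24 or 120 hpf excluded.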

Assay [12] can be described thus: Tanguay_ZF_120hpf_JAW_legacy: (Legacy) Oregon State University Tanguay Lab 120 Hour Post-fertilization zebrafish Assay for Jaw Malformation (AID 2283638). Summed up: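 Binary jaw-malformation call at 120 hpf by brightfield microscopy. Embryos (Tropical 5D strain, chorion removed at 4 hpf) were dosed statically at 6 hpf, one per well, at 28C with 0.64% DMSO. Embryos that died were not scored.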

A short description of assay [13]: Tanguay_ZF_120hpf_OTIC_legacy: (Legacy) Oregon State University Tanguay Lab 120 Hour Post-fertilization zebrafish Assay for Otic Vesicle Malformation (AID 2283639). In short, it runs like this: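 Binary scoring of otic vesicle defects at 120 hpf in zebrafish (Tropical 5D) held under static exposure at 28C, sealed and shaded, with final DMSO 0.64%. Embryos dying by 24 or 120 hpf excluded; fitted positively against DMSO.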

Assay [14] can be described thus: Tanguay_ZF_120hpf_PE_legacy: (Legacy) Oregon State University Tanguay Lab 120 Hour Post-fertilization zebrafish Assay for Pericardial Edema (AID 2283640). In short, it runs like this: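 Scoring was binary, by brightfield microscopy at 120 hpf, and skipped where mortality occurred. Wild-type embryos were kept under sealed, foil-covered static exposure at 28C in 0.64% (vol/vol) DMSO.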

Assay [15] is described as follows: Tanguay_ZF_120hpf_SOMI_legacy: (Legacy) Oregon State University Tanguay Lab 120 Hour Post-fertilization zebrafish Assay for Somite Malformation (AID 2283647). In short, it runs like this:
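Binary somite-defect scoring at 120 hpf, omitted for embryos that died, in wild-type (Tropical 5D) zebrafish with chorion removed by pronase at 4 hpf; static exposure began 6 hpf, single embryos per well, 28C, 0.64% DMSO; fitted positive versus DMSO.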

Assay [16] is described as follows: Tanguay_ZF_120hpf_PFIN_legacy: (Legacy) Oregon State University Tanguay Lab 120 Hour Post-fertilization zebrafish Assay for Pectoral Fin Malformation (AID 2283648).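 Further: each larva judged yes or no for fin defect by brightfield with dead larvae skipped.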 In short, it runs like this: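 Pectoral fin malformation was recorded as a binary endpoint at 120 hpf in wild-type Tropical 5D larvae, which had been dechorionated and exposed statically from 6 hpf at 28C in 0.64% DMSO. Dead embryos were excluded.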

Assay [17] is described as follows: Tanguay_ZF_120hpf_CFIN_legacy: (Legacy) Oregon State University Tanguay Lab 120 Hour Post-fertilization zebrafish Assay for Caudal Fin Malformation (AID 2283649). In short, it runs like this: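 Binary brightfield scoring of caudal fin defects at 120 hpf after static, light-shielded exposure at 28C from 6 hpf. Tropical 5D embryos, chorion removed with pronase at 4 hpf, final DMSO 0.64%.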

Assay [18] is described as follows: Tanguay_ZF_120hpf_MORT_legacy: (Legacy) Oregon State University Tanguay Lab 120 Hour Post-fertilization zebrafish Assay for Mortality (AID 2283633). Summed up:
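Static waterborne exposure from 6 to 120 hpf at 28C of single dechorionated wild-type (5D) embryos per well, 0.64% DMSO final. Death recorded present/absent by brightfield at 24 and 120 hpf.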

A short description of assay [19]: Tanguay_ZF_120hpf_BRAI_legacy: (Legacy) Oregon State University Tanguay Lab 120 Hour Post-fertilization zebrafish Assay for Brain Malformation (AID 2283641). In short, it runs like this: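 Binary brightfield scoring of brain malformation at 120 hpf in Tropical 5D larvae held under static exposure at 28C (0.64% v/v DMSO), non-mortality endpoints skipped if dead. Positive control: 5uM trimethyltin chloride; fit versus DMSO.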

Cellular tumor antigen p53 (Homo sapiens), sequence (P04637 whole entry, looked up): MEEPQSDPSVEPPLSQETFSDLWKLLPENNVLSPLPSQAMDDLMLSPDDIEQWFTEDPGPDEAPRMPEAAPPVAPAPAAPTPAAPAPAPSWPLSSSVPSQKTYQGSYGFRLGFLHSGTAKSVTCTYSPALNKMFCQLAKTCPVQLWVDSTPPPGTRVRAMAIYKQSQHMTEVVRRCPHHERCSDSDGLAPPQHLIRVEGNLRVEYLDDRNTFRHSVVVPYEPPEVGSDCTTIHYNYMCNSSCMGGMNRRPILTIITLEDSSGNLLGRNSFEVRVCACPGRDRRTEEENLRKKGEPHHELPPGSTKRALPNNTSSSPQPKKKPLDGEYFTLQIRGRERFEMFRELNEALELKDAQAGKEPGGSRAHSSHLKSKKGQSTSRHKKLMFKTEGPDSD

`CCC[CH2][Sn]([Cl])([CH2]CCC)[CH2]CCC`: the AC50 – broadly, the concentration at which the activity in the assay is half-maximal – in assay [1] is 1.22 µM (active) and 1.04 µM (active); in assay [2] it was 921 nM (active) and 958 nM (active); in assay [3], 25.6 µM (active) and 28.6 µM (active); in [4] it was 917 nM (active) and 983 nM (active); in [5], 36.5 µM (active) and 31.8 µM (active); in assay [6], 1.52 µM (active). The AC50 in assay [7] is 27.7 µM (active) and 25.6 µM (active). Besides, the outcome in assay [8], in assay [9], in [10], in assay [11], in [12] and in [13] was inactive. The call in assay [14], in assay [15], in [16] and in assay [17] was inactive.

Regarding `Clc1ccc(C(c2ccc(Cl)cc2)C(Cl)Cl)cc1`, the AC50 in [1] is 59.6 µM (active) and 33.7 µM (active); in [2], 79.1 µM (active) and 50.6 µM (active); in assay [3], 48.4 µM (active); in [4], 63.4 µM (active) and 46.7 µM (active); in [5], 89.8 µM (active) and 85.4 µM (active); in assay [6], 81.2 µM (active) and 73.1 µM (active). Also, the AC50 in assay [7] is 78.4 µM (active) and 79.1 µM (active). Further, the result in [3], in [18], in assay [8], in assay [9], in assay [10] and in assay [11] was inactive. In addition, the molecule was called inactive in assay [12], in assay [13] and in [14].

`Cc1ccc(N)c(N)c1`: the result in assay [1], in assay [2], in [3], in assay [4], in assay [5] and in assay [6] was inactive. Also, the result in [7], in assay [8], in assay [9], in assay [10], in [11] and in [13] was inactive. Besides, the molecule was classed as inactive in assay [14], in assay [15], in assay [16] and in assay [17].

Take `C1=Cc2cccc3cccc1c23`: the result in assay [1], in assay [2], in assay [3], in assay [4], in [5] and in assay [6] was inactive. Further, the outcome in assay [7], in [18], in [8], in assay [9], in [10] and in assay [12] was inactive. In addition, the molecule was called inactive in [13], in assay [14], in assay [15], in assay [16] and in assay [17].

With `CCCCOC(=O)c1ccccc1C(=O)OCc1ccccc1`, the call in [1], in assay [2], in [3], in assay [4], in assay [5] and in assay [6] was inactive. For the same molecule, the outcome in assay [7], in [18], in [8], in [9], in assay [10] and in [11] was inactive. Moreover, the call in [12], in assay [13], in assay [14], in assay [19], in assay [15] and in [16] was inactive. For the same molecule, the outcome in assay [17] was inactive.

`CC(C)(C)OOC(=O)c1ccccc1`: the molecule was called inactive in assay [1], in assay [2], in assay [3], in assay [4], in assay [5] and in assay [6]. The result in assay [7], in assay [18], in assay [8], in assay [9], in assay [10] and in assay [12] was inactive. For the same molecule, the molecule was classed as inactive in assay [13], in [14], in [15], in assay [16] and in assay [17].

`CN(C)C(=O)Nc1ccc(Cl)cc1`: the outcome in [1], in assay [2], in assay [3], in assay [4], in assay [5] and in [6] was inactive. In addition, the outcome in [7], in assay [8], in [9], in assay [10], in assay [11] and in assay [12] was inactive. Also, the outcome in [13], in assay [14], in [15], in assay [16] and in assay [17] was inactive.
